Each structure is given as a SMILES string.

The nature of this experiment: qHTS profiling of the MIPE4 collection as inhibitors of Plasmodium falciparum (3D7) proliferation (AID 743344).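 Further: scaled between DMSO vehicle wells and 0.29 µM artemisinin as full inhibition.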 As to conditions: P. falciparum 3D7 in erythrocytes, SYBR Green DNA fluorescence, 72 h; at 28.5 µM unless noted. In outline:
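Erythrocytes infected with P. falciparum (0.3% parasitemia, 2.5% hematocrit) incubated with compounds 72 h at 37 C, 5% CO2. Lysis with saponin/Triton buffer containing SYBR Green I, overnight at room temperature in the dark; DNA fluorescence (485/535 nm) normalised to 0.29 uM artemisinin and DMSO.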
On the technique in general: In qHTS, concentration-response curves come from the screen itself.
Consider `CC(Cc1ccc(O)c(O)c1)(NN)C(=O)O` (stereo not given), for which the parasite growth, % of DMSO control was found to be 54.5%. Regarding `CC(=O)ON=C1C(c2c(O)[nH]c3cc(Br)ccc23)=Nc2ccccc21`, the parasite growth, % of DMSO control came to 2.37%.

On to `O=c1ccn([C@@H]2O[C@H](CO)[C@H](O)[C@@H]2F)c(=O)[nH]1`, for which the parasite growth, % of DMSO control was 187%. Under `O=C1CSC(=O)N1C(CCc1ccncc1)COc1ccc(-c2cccc([N+](=O)[O-])c2)cc1` (stereo not given) stands 17.8%; under `CCc1c(O)cc(O)c(C(=O)c2ccc(OCCN3CCOCC3)c(OC)c2)c1CC(=O)N(CCOC)CCOC`, 4.87%. The figure for `Cc1cc(-c2nnc3n2CCCCC3)c(C)n1-c1ccccc1` is 23%. Molecule `COc1ccc(S(=O)(=O)Nc2cc(-c3c(O)ccc4ccccc34)c(O)c3ccccc23)cc1` had a parasite growth, % of DMSO control of 29.2%. Under `FC(F)(F)c1ccc(Nc2nc3ccc(Oc4ccnc(-c5ncc(C(F)(F)F)[nH]5)c4)cc3[nH]2)cc1` stands 6.13%. `C=CC(=O)Nc1cc(NC(=O)c2ccc(C)c(NC(=O)c3ccno3)c2)cc(C(F)(F)F)c1`: the parasite growth, % of DMSO control is 34%. The molecule `Cn1cc(CNCC2CCN(c3ncc(C(=O)NO)cn3)CC2)c2ccccc21` yielded a parasite growth, % of DMSO control of 4.76%. Turning to `CC(=O)SCC(Cc1ccccc1)C(=O)NCC(=O)OCc1ccccc1` (stereo not given), the parasite growth, % of DMSO control turned out to be 43.2%. The molecule `O=C(C=CC#Cc1cccc(NS(=O)(=O)c2ccccc2)c1)NO` displayed a parasite growth, % of DMSO control of 5.45%. On to `C[C@@]12C(=O)OC(=O)[C@@]1(C)C1CCC2O1`, for which the parasite growth, % of DMSO control amounted to 12.4%. Molecule `COc1cccc2c1C(=O)c1c(O)c3c(c(O)c1C2=O)C[C@@](O)(C(C)=O)C[C@H]3O[C@H]1C[C@H](N)[C@H](O)[C@H](C)O1` came in with a parasite growth, % of DMSO control of 13.5%.

Molecule `CN(C)CC(=O)N1CCC(c2ccc(NC(=O)c3ncc(C#N)[nH]3)c(C3=CCCCC3)c2)CC1` gave a parasite growth, % of DMSO control of 12.3%.

The record behind these values is PubChem BioAssay (NCATS).
